PubChem BioAssay (EPA / NIEHS)
Calls of active or inactive are those of the source. How the source made its calls: active means hit-call score of the fitted dose curve at least 0.9, where 1 is the maximum; inactive means score below 0.9.

How the values were obtained:
[1] = ATG_CRE_CIS: Attagene CIS-FACTORIAL HepG2 Assay for human cAMP Responsive Element (CRE) binding protein 3 (AID 2282926); conditions: HepG2 CRE cis-reporter, Attagene multiplexed mRNA; actives raise or lower the signal
How it was run: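 Endogenous CRE-binding activity in HepG2 is reported through a cis-regulated transfected reporter. Following a day of exposure, mRNA levels are determined by reverse transcription PCR and fluorescent fragment analysis; fits run in both directions versus DMSO.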

[2] = target: CCAAT/enhancer-binding protein beta (Homo sapiens) (UniProt P17676); test: ATG_C_EBP_CIS: Attagene CIS-FACTORIAL HepG2 Assay for human CCAAT/Enhancer Binding Protein (C/EBP) beta (AID 2282927); conditions: HepG2 Attagene cis-factorial transcription factor reporter; actives raise or lower the signal
Chain of CCAAT/enhancer-binding protein beta (Homo sapiens) (P17676 whole entry, looked up, the tested form may be a part): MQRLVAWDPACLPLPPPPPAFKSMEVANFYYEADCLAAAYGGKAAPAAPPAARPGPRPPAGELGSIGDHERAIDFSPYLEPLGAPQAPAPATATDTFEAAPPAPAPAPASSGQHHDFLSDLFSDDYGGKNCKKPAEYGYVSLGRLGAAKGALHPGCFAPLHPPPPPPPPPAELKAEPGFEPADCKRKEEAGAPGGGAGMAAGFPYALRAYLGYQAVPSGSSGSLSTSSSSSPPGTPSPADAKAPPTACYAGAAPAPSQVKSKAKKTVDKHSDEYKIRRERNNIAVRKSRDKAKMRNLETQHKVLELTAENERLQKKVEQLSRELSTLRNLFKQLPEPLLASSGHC
How it was run: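 Endogenous C/EBPb-driven reporter transcripts measured in transfected human HepG2 cells at 24 h via RT-PCR and capillary electrophoresis of labelled fragments. Activity fitted in both directions relative to DMSO baseline.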

[3] = ATG_CMV_CIS: Attagene CIS-FACTORIAL HepG2 Assay for human CMV (Internal Marker) (AID 2282928); conditions: HepG2 CMV promoter reporter, transcription factor profiling; actives raise or lower the signal;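 further: endpoint acts as a background internal control marker rather than a target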
How it was run: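 After transient transfection of HepG2 with reporter transcription units driven by cis-regulatory promoters, cells receive test chemical for 24 h. Labeled reporter amplicons, digested with HpaI, are sized and quantified by capillary electrophoresis against DMSO.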

[4] = target: Aryl hydrocarbon receptor (Homo sapiens) (UniProt P35869); test: ATG_Ahr_CIS: Attagene CIS-FACTORIAL HepG2 Assay for human Aryl Hydrocarbon Receptor (Ahr) (AID 2282930); conditions: HepG2 AhR cis-factorial reporter transcription; actives raise or lower the signal
Chain of Aryl hydrocarbon receptor (Homo sapiens) (P35869 whole entry, looked up): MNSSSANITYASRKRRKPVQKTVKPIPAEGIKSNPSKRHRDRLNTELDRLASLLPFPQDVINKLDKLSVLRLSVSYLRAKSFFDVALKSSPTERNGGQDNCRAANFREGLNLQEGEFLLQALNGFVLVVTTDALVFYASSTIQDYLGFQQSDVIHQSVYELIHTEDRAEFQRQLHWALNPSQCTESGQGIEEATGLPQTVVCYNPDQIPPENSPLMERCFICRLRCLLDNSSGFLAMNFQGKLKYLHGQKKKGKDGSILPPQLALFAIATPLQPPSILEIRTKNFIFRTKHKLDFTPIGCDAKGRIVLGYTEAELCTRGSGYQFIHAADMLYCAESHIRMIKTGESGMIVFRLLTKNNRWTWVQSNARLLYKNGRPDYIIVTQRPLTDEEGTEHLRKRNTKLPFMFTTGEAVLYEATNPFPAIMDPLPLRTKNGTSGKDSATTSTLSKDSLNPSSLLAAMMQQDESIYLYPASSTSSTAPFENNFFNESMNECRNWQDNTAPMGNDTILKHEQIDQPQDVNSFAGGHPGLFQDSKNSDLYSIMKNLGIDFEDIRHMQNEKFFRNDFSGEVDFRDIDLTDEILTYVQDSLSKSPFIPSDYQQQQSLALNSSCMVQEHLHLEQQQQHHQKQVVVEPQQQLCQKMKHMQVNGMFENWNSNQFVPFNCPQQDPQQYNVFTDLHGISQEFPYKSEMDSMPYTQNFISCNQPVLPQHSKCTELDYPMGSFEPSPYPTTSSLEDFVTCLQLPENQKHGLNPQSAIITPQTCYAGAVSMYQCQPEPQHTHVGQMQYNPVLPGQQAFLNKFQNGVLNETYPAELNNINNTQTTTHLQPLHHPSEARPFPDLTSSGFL
How it was run: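 Reporter mRNA levels, quantified by RT-PCR and fluorescent capillary electrophoresis, reflect endogenous AhR transcriptional activity in HepG2 cells carrying transfected cis-promoter reporter constructs. Readout at 24 h post-dose; gain or loss fitted against DMSO baseline.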

[5] = ATG_AP_2_CIS: Attagene CIS-FACTORIAL HepG2 Assay for human Activator Protein 2 (AP-2) (AID 2282932); conditions: HepG2 AP-2 cis-reporter, Attagene transcription factor profiling; actives raise or lower the signal
How it was run: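 Step one: transient transfection of HepG2 with reporter transcription units. Step two: 24 h chemical exposure. Step three: RNA extraction, RT-PCR, labelled fragment analysis by capillary electrophoresis; DMSO serves as baseline.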

[6] = ATG_BRE_CIS: Attagene CIS-FACTORIAL HepG2 Assay for human Bone Morphogenetic Protein (BMP) Response Element (BRE) (AID 2282933); conditions: HepG2 BMP response element reporter, Attagene transcription factor profiling; actives raise or lower the signal
How it was run: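 HepG2 cells transiently transfected with CIS reporter units (endogenous TF activity, BMP response element), dosed 24 h. Reporter mRNA quantified by RT-PCR, fluorescent labelling and capillary electrophoresis; bidirectional fit vs DMSO baseline.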

[7] = target: Retinoic acid receptor alpha (Homo sapiens) (UniProt P10276); test: ATG_DR5_RAR_CIS: Attagene CIS-FACTORIAL HepG2 Assay for human Retinoic Acid Receptor Alpha (RARE), DR5 submotif (AID 2282934); conditions: HepG2 Attagene cis-factorial RARE DR5 reporter, mRNA; actives raise or lower the signal
Chain of Retinoic acid receptor alpha (Homo sapiens) (P10276 whole entry, looked up): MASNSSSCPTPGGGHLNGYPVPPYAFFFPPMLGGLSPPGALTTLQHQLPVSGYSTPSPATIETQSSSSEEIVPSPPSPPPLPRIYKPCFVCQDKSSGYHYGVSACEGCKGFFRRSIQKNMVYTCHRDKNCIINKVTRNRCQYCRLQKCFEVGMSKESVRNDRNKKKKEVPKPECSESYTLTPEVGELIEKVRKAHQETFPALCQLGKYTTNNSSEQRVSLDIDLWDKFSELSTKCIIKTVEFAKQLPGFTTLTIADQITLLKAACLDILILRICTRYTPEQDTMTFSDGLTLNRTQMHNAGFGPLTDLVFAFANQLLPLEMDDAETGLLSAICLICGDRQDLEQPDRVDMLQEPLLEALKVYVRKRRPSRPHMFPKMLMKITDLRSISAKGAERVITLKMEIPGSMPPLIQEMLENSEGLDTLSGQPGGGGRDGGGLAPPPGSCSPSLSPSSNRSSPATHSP
How it was run: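 Reporter transcripts from a DR5-regulated unit, measured via RT-PCR plus capillary electrophoresis, reflect endogenous RAR activity in transiently transfected human HepG2 liver cells. Exposure lasted 24 h; gain or loss of signal scored against DMSO.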

[8] = target: Transcription factor E2F1 (Homo sapiens) (UniProt Q01094); test: ATG_E2F_CIS: Attagene CIS-FACTORIAL HepG2 Assay for human E2F Transcription Factor 1 (AID 2282935); conditions: HepG2 Attagene cis-reporter, E2F reporter RNA transcripts; actives raise or lower the signal
Chain of Transcription factor E2F1 (Homo sapiens) (Q01094 whole entry, looked up): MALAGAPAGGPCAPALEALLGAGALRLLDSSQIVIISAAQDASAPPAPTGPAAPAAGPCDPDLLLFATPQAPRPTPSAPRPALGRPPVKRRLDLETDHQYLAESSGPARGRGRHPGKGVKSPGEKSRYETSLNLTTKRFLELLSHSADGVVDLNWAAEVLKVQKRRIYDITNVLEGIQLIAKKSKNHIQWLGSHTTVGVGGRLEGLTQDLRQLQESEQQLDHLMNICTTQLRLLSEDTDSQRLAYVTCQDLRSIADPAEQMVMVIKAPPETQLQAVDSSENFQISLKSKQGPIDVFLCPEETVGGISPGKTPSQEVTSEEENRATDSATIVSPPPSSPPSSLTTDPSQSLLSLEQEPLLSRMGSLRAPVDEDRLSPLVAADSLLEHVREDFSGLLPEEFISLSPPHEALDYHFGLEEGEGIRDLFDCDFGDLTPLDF
How it was run: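 Total RNA from 24 h-treated, reporter-transfected HepG2 cells undergoes DNase I treatment, oligo(dT) reverse transcription, PCR and 6-FAM primer extension before capillary electrophoresis.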

[9] = ATG_E_Box_CIS: Attagene CIS-FACTORIAL HepG2 Assay for human Enhancer Box (E-box) (AID 2282936); conditions: HepG2 E-box cis-reporter transcription, actives raise or lower the signal
How it was run: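 DMSO served as negative control and baseline for bidirectional fitting. Human hepatoma HepG2 cells, transiently transfected with cis-reporter constructs, were dosed 24 h; reporter mRNA read by RT-PCR and capillary electrophoresis.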

[10] = ATG_M_61_CIS: Attagene CIS-FACTORIAL HepG2 Assay for M61 Transcription Factor (Internal Marker) (AID 2282937); conditions: HepG2 Attagene CIS-FACTORIAL M61 internal marker reporter; actives raise or lower the signal
How it was run: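 Human liver HepG2, transient MRTU transfection (cis promoter elements), 24 h compound. Total RNA → oligo(dT) RT → PCR → FAM label → HpaI → CE. Internal background marker; bidirectional fitting, DMSO = baseline.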

[11] = ATG_EGR_CIS: Attagene CIS-FACTORIAL HepG2 Assay for human Early Growth Response 1 (EGR1) (AID 2282938); conditions: HepG2 Attagene CIS-FACTORIAL EGR reporter mRNA; actives raise or lower the signal
How it was run: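 Transient transfection of human HepG2 with multiple cis-regulated reporter units, chemical exposure 24 h, total RNA isolated. Reverse transcription, PCR, fluorescent labelling and capillary electrophoresis quantify reporter transcripts; activity fitted bidirectionally against DMSO.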

[12] = ATG_M_19_CIS: Attagene CIS-FACTORIAL HepG2 Assay for M19 Transcription Factor (Internal Marker) (AID 2282939); conditions: HepG2 Attagene CIS-FACTORIAL M19 internal marker reporter; actives raise or lower the signal
How it was run: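 HepG2 cells transiently transfected with cis-regulated multiplexed reporter units, dosed 24 h. Reporter mRNA quantified by RT-PCR and capillary electrophoresis; internal background marker fitted bidirectionally versus DMSO.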

[13] = ATG_ERE_CIS: Attagene CIS-FACTORIAL HepG2 Assay for Estrogen Response Element (ERE) (AID 2282940); conditions: HepG2 ERE cis-reporter, Attagene RNA transcript; actives raise or lower the signal
How it was run: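 HepG2 cells transiently transfected with multiplexed cis-element reporter units, measuring endogenous transcription factor activity; ERE reporter mRNA quantified after 24 h exposure by RT-PCR, fluorescent labelling, HpaI digestion and capillary electrophoresis. Bidirectional change versus DMSO.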

[14] = ATG_AP_1_CIS: Attagene CIS-FACTORIAL HepG2 Assay for human Activator Protein 1 (AP-1) (AID 2282931); conditions: HepG2 Attagene cis-factorial AP-1 reporter mRNA; actives raise or lower the signal
How it was run: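 Transient MRTU transfection of HepG2 → 24 h chemical treatment → RNA isolation, RT-PCR, 6-FAM labelling, HpaI digest → capillary electrophoresis. Fit: bidirectional, DMSO negative control.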

[15] = ATG_DR4_LXR_CIS: Attagene CIS-FACTORIAL HepG2 Assay for human Liver X Receptor (LXR), DR4 submotif (AID 2282929); conditions: HepG2 Attagene DR4 cis-reporter, mRNA transcription; actives raise or lower the signal
How it was run: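 HepG2, transient MRTU transfection, cis-element (DR4) promoter; 24 h compound exposure; total RNA → oligo(dT) RT → PCR → 6-FAM primer extension → HpaI cut → CE. Gain/loss vs DMSO, bidirectional fit.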

Measured: AC50

O=S1(=O)OC(c2cc(Br)c(O)c(Br)c2)(c2cc(Br)c(O)c(Br)c2)c2ccccc21
active: [4] 26 µM
not listed: [14] | [15]
inactive: all other assays above

CC(C)(C#N)N=NC(C)(C)C#N
not listed: [15]
inactive: all other assays above

Oc1cccc(-c2ccccc2)c1
active: [3] 67.7 µM | [14] 65.1 µM | [6] 73.5 µM | [13] 6.35 µM
not listed: [15]
inactive: all other assays above

O=C(NC(=O)c1c(F)cccc1F)Nc1cc(Cl)c(OC(F)(F)C(F)C(F)(F)F)cc1Cl (stereo unspecified)
not listed: [4] | [14]
inactive: all other assays above

c1csc(-c2ccc(-c3cccs3)s2)c1
active: [15] 2.08 µM | [11] 3.02 µM | [13] 7.65 µM
not listed: [4] | [14]
inactive: all other assays above

CCC[CH2][Sn]([Cl])([Cl])[CH2]CCC
active: [1] 0.947 µM | [2] 0.33 µM | [3] 0.721 µM | [6] 0.316 µM | [11] 1.24 µM | [13] 0.312 µM
not listed: [15]
inactive: all other assays above

Brc1c(Br)c(Br)c(Oc2c(Br)c(Br)c(Br)c(Br)c2Br)c(Br)c1Br
not listed: [13] | [15]
inactive: all other assays above

c1cc[c]([Sb]([c]2ccccc2)[c]2ccccc2)cc1
active: [3] 64.8 µM | [14] 68.5 µM
not listed: [13] | [15]
inactive: all other assays above

CCN(N=O)C(N)=O
not listed: [15]
inactive: all other assays above
